Test results published in the supplement of paper PMC11732987, “Enantioselective OTUD7B fragment discovery through chemoproteomics screening and high-throughput optimisation” (Communications Chemistry, 2025).

How the values were obtained:
Experiment in all cases: log2 ratio of Biotin-Ahx-Ub-VS probe labelling (fragment/DMSO); higher = less target engagement (more negative = stronger competition), active = hit call of the paper (q ≤ 0.05, log2 ratio ≤ -1)
Settings in all cases: compound concentration: 200 uM; treatment time: 3 h
[1] = molecular target: T1, USP42 (UniProt Q9H9J4)
T1 sequence (whole entry): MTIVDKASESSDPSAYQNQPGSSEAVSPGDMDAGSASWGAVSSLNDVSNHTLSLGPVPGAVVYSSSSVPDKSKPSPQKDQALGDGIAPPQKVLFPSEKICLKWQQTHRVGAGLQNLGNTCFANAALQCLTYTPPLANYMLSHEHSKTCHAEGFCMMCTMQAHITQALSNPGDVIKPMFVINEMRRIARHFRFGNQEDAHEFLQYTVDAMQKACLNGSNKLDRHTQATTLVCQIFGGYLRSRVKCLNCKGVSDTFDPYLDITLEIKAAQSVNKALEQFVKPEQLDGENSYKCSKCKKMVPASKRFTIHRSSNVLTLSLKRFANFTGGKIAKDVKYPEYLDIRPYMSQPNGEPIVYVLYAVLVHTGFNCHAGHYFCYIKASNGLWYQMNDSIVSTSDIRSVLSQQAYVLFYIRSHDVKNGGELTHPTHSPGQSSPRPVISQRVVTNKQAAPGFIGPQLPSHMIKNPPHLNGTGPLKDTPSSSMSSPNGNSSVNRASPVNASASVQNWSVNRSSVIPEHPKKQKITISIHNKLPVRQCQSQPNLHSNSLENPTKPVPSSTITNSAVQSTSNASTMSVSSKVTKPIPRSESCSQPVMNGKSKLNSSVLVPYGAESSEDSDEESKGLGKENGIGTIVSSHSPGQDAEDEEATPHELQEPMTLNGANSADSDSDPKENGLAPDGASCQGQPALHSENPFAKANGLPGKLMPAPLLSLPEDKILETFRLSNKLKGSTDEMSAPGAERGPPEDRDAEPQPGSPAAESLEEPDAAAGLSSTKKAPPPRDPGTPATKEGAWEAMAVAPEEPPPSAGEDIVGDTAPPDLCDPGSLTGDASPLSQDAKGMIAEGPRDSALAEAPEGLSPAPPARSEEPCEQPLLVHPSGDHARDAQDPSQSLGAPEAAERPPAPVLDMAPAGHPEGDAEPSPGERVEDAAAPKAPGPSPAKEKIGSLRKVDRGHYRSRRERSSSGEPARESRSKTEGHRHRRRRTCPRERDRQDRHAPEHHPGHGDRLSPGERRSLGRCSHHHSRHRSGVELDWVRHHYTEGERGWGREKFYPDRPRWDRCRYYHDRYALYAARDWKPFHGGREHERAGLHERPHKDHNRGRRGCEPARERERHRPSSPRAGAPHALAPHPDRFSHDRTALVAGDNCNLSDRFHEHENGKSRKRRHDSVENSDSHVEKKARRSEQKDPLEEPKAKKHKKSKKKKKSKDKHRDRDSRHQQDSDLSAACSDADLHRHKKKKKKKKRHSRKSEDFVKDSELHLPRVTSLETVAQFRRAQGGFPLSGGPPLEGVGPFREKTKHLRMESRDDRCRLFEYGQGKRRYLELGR
In short: (§1)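 Triplicate samples of HEK293T lysate, 495 µg each, received fragment at 200 µM or vehicle for 3 h, followed by Biotin-Ahx-Ub-VS (0.5 µM final) for 1 h. After NeutrAvidin enrichment of labelled DUBs and LysC/trypsin digestion, peptides were run by diaPASEF LC-MS/MS. The values are average log2 fragment/vehicle ratios from global-median-normalised Spectronaut label-free quantities, tested by unpaired t-test on proteins having ≥2 unique peptides.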

[2] = molecular target: USP46 (UniProt P62068)
Sequence of USP46 (P62068 whole entry): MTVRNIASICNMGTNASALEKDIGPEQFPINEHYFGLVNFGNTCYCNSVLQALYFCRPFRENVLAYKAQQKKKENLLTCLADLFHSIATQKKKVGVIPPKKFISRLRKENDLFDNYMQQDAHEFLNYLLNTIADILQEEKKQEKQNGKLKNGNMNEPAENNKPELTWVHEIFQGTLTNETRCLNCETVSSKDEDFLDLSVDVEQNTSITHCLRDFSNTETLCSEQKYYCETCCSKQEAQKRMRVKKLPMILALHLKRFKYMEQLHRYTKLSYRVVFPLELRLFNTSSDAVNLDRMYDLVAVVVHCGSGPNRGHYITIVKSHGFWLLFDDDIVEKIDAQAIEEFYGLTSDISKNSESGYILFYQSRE
In short: as §1

[3] = molecular target: T2, USP47 (UniProt Q96K76)
T2 sequence (whole entry): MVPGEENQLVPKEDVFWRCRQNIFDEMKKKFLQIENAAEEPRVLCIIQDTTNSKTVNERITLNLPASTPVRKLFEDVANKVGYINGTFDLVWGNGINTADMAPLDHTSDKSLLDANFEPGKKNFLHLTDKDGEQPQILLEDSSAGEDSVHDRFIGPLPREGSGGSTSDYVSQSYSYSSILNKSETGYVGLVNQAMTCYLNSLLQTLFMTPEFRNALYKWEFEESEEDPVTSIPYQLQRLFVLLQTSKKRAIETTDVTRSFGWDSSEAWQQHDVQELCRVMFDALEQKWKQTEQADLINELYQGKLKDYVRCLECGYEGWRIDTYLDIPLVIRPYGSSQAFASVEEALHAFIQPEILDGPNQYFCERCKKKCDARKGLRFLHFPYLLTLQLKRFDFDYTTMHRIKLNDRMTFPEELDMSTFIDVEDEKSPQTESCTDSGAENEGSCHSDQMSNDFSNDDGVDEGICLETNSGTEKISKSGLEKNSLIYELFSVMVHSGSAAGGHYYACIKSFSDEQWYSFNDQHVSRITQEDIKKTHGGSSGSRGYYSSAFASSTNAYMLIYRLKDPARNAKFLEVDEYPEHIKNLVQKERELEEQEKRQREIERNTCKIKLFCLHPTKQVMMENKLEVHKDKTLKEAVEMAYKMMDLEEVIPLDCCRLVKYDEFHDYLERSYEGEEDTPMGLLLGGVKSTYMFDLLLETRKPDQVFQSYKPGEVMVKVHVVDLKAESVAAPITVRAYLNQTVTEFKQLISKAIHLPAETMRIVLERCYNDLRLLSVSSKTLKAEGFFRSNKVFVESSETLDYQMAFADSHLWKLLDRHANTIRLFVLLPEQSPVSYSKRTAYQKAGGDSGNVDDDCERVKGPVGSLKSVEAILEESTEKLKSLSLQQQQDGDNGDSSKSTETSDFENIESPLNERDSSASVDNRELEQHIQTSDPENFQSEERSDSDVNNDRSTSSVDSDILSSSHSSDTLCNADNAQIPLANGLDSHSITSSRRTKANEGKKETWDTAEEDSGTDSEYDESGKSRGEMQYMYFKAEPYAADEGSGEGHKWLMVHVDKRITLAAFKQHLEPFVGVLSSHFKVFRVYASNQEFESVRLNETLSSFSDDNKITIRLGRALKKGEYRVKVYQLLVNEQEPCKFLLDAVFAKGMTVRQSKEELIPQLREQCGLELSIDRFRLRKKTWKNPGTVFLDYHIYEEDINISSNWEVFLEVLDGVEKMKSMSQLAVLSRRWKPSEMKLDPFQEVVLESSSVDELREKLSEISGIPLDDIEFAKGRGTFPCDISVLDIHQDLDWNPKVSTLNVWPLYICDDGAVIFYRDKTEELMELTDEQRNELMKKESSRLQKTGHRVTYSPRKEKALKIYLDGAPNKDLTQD
In short: as §1

[4] = molecular target: T3, USP48 (UniProt Q86UV5)
T3 sequence (whole entry): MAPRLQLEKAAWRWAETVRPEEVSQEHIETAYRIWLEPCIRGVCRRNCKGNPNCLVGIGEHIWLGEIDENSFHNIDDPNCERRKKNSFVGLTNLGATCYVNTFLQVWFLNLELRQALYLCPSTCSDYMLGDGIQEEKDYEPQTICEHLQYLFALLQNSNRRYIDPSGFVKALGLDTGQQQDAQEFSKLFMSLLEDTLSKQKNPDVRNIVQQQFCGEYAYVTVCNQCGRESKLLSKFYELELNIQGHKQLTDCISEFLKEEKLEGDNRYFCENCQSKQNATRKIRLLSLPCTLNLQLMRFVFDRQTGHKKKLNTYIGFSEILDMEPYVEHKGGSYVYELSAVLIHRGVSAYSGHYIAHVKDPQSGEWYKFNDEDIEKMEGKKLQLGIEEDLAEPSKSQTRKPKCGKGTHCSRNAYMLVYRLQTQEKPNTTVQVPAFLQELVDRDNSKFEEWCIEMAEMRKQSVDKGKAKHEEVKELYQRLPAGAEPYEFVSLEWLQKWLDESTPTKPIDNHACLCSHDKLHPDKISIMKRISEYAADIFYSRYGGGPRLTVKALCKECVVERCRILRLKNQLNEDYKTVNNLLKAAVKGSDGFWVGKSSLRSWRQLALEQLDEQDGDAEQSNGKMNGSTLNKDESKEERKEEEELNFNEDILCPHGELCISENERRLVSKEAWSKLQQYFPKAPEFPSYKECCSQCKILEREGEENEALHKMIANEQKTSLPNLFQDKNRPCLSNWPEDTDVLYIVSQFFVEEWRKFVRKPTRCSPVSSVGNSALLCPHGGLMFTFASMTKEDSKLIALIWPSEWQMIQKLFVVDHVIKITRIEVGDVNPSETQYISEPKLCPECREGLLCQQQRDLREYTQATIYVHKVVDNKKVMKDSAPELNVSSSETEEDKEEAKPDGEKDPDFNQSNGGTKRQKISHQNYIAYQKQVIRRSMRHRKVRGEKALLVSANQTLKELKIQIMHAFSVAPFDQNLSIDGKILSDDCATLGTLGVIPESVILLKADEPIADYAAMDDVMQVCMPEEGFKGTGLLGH
In short: as §1

[5] = molecular target: T4, USP5 (UniProt P45974)
T4 sequence (whole entry): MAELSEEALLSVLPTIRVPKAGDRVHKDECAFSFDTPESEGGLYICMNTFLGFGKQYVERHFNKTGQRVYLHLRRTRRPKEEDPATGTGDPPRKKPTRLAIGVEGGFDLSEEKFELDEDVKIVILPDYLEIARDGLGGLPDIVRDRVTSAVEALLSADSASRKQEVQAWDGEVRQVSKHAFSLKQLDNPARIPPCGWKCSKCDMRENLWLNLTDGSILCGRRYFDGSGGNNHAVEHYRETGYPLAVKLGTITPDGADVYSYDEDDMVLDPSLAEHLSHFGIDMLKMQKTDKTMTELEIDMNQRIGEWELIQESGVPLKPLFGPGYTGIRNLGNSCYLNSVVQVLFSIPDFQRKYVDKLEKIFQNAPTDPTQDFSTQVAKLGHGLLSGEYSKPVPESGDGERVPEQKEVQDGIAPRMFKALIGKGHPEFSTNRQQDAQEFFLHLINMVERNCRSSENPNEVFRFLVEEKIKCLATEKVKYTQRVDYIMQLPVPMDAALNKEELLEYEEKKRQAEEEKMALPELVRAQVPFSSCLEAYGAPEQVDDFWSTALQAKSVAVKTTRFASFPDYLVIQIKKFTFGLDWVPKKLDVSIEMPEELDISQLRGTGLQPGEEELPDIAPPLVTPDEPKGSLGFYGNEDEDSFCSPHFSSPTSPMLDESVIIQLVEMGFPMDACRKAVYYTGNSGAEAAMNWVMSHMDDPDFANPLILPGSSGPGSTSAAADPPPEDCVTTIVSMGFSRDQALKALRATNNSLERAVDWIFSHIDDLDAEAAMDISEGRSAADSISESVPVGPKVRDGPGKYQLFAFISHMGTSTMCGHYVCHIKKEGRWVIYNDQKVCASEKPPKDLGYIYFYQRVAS
In short: as §1

[6] = molecular target: USP54 (UniProt Q70EL1)
Sequence of USP54 (Q70EL1 whole entry): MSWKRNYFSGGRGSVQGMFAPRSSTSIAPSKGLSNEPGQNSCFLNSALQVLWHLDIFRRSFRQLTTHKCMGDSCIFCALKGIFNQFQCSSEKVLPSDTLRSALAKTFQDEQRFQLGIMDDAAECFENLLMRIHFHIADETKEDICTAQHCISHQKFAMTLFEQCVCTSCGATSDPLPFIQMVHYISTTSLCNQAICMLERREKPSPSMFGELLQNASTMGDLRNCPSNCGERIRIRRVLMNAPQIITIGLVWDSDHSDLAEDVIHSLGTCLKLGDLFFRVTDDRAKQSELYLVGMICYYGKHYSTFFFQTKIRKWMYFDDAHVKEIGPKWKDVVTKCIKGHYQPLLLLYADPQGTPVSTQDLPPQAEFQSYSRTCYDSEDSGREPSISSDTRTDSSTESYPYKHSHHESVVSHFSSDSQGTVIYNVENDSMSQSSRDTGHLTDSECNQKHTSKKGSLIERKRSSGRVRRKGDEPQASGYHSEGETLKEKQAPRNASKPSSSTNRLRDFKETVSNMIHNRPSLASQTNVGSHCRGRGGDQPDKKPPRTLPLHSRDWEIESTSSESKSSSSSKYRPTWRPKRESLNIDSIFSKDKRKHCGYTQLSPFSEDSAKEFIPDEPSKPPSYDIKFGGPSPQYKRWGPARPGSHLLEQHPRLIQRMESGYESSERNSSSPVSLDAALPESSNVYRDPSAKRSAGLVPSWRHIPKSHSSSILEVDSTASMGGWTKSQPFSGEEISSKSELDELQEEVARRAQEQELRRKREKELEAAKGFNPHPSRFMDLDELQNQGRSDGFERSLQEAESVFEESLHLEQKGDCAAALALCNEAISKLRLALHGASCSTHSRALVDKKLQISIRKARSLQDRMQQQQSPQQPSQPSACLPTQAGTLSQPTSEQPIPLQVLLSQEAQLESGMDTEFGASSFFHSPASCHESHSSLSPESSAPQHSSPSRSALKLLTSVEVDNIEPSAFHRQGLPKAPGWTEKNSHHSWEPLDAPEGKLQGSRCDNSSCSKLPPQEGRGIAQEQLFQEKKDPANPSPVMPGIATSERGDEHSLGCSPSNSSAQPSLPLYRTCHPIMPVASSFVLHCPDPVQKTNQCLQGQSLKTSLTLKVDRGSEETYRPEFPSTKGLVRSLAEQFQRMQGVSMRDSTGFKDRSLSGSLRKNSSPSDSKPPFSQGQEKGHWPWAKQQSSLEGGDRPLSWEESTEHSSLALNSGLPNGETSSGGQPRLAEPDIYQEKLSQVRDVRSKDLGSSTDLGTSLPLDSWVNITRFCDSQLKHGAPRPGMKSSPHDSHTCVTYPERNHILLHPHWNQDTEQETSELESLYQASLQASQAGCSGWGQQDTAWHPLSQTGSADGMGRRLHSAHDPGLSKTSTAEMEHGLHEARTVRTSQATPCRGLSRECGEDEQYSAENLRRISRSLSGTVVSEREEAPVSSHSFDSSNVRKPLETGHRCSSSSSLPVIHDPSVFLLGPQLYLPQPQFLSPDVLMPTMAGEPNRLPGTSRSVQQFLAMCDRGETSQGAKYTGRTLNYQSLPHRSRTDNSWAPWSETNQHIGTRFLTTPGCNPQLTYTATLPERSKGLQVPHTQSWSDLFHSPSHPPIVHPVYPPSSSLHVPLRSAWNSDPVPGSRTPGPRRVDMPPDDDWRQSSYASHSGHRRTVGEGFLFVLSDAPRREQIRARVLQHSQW
In short: as §1

[7] = molecular target: USP7 (UniProt Q93009)
In short: as §1

[8] = molecular target: T5, USP8 (UniProt P40818)
T5 sequence (whole entry): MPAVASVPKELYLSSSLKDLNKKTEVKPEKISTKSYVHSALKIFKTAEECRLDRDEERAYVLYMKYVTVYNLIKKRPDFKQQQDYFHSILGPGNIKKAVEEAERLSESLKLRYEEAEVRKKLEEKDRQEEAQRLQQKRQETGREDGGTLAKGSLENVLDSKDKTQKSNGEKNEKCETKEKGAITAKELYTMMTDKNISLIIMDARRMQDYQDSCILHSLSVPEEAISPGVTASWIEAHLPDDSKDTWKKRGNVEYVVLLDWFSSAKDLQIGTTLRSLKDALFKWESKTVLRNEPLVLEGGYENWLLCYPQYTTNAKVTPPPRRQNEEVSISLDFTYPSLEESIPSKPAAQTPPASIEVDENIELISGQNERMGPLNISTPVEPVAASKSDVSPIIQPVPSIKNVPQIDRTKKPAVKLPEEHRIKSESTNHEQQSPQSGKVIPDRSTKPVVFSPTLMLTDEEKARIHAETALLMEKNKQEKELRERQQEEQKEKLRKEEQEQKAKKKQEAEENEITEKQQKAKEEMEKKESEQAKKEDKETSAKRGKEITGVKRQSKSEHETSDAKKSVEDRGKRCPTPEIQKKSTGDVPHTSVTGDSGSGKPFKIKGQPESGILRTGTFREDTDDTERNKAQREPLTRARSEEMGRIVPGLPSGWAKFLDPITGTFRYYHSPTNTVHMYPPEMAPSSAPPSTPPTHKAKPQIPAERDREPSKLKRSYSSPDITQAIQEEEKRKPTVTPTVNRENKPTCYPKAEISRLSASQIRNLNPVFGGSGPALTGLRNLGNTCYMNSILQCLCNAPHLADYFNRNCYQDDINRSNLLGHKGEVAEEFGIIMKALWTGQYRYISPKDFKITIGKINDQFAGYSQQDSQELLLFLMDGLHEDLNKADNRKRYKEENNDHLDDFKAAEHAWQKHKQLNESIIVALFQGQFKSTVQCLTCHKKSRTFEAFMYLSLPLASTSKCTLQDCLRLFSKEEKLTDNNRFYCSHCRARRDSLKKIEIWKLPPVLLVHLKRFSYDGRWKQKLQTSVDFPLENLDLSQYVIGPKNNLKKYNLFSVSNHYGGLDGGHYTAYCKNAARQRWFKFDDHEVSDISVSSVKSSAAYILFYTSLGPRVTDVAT
In short: as §1

[9] = molecular target: USP9X (UniProt Q93008)
Sequence of USP9X (Q93008 whole entry): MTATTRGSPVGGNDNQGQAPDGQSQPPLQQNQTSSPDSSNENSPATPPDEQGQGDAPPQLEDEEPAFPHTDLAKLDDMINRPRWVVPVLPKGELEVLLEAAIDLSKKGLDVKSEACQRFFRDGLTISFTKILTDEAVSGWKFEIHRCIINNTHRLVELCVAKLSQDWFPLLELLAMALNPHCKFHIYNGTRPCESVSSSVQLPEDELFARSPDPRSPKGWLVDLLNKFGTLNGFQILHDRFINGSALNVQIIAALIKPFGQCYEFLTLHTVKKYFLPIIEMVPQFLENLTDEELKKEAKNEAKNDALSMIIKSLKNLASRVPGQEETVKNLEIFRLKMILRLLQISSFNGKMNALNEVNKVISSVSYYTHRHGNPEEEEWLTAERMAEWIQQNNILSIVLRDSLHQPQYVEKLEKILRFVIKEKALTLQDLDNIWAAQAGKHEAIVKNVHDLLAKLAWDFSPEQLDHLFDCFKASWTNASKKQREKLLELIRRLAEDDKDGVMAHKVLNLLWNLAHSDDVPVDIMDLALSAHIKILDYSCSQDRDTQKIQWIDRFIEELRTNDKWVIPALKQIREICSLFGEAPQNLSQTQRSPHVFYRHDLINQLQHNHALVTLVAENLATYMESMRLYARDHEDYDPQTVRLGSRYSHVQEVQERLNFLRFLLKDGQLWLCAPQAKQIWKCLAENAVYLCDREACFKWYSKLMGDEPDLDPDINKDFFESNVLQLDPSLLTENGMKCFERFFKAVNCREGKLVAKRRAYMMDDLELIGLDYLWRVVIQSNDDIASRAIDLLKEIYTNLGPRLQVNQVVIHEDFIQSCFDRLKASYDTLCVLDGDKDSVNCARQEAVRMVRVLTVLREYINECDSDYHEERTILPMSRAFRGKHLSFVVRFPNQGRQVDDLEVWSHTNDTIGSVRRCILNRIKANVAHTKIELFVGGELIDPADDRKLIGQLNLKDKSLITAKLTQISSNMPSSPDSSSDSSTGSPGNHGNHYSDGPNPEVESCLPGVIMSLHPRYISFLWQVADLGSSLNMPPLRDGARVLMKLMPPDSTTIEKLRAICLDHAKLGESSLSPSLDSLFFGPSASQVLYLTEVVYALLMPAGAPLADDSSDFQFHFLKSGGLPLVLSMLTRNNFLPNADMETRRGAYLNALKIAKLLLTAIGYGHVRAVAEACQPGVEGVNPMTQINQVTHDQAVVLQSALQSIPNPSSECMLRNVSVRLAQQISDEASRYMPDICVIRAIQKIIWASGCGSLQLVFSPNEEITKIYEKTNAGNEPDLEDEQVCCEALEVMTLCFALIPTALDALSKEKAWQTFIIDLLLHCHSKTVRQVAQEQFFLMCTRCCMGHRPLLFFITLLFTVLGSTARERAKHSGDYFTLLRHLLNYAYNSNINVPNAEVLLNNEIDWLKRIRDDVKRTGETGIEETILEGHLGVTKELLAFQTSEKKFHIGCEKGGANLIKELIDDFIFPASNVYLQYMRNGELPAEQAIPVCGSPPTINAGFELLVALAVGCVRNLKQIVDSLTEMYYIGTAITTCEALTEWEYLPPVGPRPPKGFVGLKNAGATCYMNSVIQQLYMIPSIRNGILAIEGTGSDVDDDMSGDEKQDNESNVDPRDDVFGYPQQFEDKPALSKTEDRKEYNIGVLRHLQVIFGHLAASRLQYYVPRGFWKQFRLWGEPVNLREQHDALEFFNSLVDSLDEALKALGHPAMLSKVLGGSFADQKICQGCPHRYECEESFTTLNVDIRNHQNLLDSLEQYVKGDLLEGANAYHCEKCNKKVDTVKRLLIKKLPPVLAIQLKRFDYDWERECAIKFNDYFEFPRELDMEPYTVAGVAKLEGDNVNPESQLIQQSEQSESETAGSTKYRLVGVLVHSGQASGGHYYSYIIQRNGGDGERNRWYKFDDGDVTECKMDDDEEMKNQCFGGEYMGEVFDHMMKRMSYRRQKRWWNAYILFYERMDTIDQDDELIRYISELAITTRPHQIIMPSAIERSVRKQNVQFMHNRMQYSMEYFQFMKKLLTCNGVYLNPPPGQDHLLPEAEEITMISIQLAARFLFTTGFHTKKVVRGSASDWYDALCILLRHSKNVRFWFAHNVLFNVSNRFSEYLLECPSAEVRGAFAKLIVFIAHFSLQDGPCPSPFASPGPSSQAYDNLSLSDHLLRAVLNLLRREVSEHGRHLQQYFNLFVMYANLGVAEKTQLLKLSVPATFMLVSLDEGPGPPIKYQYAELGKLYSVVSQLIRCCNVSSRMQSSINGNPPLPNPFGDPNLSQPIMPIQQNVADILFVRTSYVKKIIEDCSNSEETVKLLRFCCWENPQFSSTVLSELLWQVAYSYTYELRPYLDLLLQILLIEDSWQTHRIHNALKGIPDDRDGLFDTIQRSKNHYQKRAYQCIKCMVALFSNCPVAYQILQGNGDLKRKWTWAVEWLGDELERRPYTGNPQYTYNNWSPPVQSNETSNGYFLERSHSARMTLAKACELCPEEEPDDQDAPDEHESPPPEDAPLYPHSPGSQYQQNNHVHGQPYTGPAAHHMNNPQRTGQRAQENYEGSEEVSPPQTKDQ
In short: as §1

[10] = molecular target: UniProt O00487
Sequence of UniProt O00487 (O00487 whole entry): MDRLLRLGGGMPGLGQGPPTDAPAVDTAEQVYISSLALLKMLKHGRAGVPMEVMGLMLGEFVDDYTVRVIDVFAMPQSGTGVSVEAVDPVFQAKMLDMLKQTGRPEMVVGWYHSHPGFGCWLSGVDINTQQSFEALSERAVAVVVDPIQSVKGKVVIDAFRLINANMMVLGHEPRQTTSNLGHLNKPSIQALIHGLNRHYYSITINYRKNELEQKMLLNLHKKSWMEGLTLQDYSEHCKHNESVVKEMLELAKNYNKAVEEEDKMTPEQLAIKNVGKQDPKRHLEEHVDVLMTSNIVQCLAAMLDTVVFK
In short: as §1

Measured: log2 ratio of Biotin-Ahx-Ub-VS probe labelling

CS(=O)(=O)c1ccc(NC(=O)CCl)cc1
inactive: [1] 0.0549 | [2] 0.119 | [3] -0.0487 | [4] -0.946 | [5] 0.0085 | [6] 0.431 | [7] -0.156 | [8] 0.012 | [9] -0.388 | [10] -0.115
